From PubChem BioAssay
Many of the other results were omitted from the sample, so hits are more common in it than they were.
PD-1 reverse act = reversal of PD-1 mediated T-cell inhibition. activation, % (concentration not given with the values). primary human CD4 T cells, PD-L1 beads, CellTiter-Glo 96 h. 29,000 tested, under 10 active; call rule not given here;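 note: 0% = median vehicle wells and 100% = positive control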
STK33 inh = inhibitors of human STK33 kinase. Q9BYT3. ADP-Glo luminescence, MBP substrate. inhibition, % at 12.5 µM. 27,000 tested, 0.44% active; in the data active = inhibition above about 20%
Target sequence (Q9BYT3 whole entry, looked up): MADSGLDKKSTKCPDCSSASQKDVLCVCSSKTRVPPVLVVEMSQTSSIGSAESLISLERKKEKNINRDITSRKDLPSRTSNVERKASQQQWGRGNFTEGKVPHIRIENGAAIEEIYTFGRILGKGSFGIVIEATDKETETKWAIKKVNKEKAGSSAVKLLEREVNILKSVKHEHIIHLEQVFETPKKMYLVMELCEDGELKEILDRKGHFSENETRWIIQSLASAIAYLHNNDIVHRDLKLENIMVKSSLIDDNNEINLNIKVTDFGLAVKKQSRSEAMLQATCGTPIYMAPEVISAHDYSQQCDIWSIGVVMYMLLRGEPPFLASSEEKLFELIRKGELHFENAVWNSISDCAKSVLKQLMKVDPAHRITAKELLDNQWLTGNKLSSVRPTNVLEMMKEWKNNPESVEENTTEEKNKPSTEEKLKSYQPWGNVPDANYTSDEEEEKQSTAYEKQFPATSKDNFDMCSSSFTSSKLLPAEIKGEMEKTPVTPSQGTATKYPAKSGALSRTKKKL
NOMO-1 viab = STK33 inhibitor candidate reducing NOMO-1 cell viability. NOMO-1 AML viability, CellTiter-Glo luminescence, 72 h. inhibition, % (test concentration not listed). 37,000 tested, 7.5% active; in the data active = inhibition above about 80%
* hit, by the source's call; ? = inconclusive; nt = not tested or not shown.

SMILES	PD-1 reverse act	STK33 inh	NOMO-1 viab
Cc1c(C)c(C)c(CSc2ccccc2N)c(C)c1C	-2.3	nt	91.5*
Cc1ccc(S(=O)(=O)Nc2ccc3c(c2)C(=O)N([C@H](C)CO)C[C@@H](C)[C@H](CN(C)Cc2ccc(C(F)(F)F)cc2)O3)cc1	0.9	-1.0	10.4
C=C(C)C(=O)O[C@H]1CC(=C)C2C[C@H](O)[C@](O)(CO)C2[C@H]2OC(=O)C(=C)[C@H]12 (stereo not given in full)	-12.6	1.4	118.5*
C[C@@H]1CCCCO[C@H](CN(C)Cc2ccccc2)[C@@H](C)CN([C@H](C)CO)C(=O)c2cc(NC(=O)Nc3ccc4c(c3)OCO4)ccc2O1	-1.7	-0.5	14.8
C[C@@H]1CCCCO[C@@H](CN(C)C(=O)Nc2ccc(C(F)(F)F)cc2)[C@@H](C)CN([C@H](C)CO)C(=O)c2cc(NC(=O)c3ccccc3)ccc2O1	-3.3	2.4	90.6*
C[C@@H]1CN([C@@H](C)CO)C(=O)c2cc(NC(=O)Cc3ccccc3)ccc2O[C@H]1CN(C)C(=O)Nc1ccc(F)cc1	-1.3	nt	10.5
CC(=O)OC/C(=C\COc1cc(=O)oc2cccc(C)c12)CCC=C(C)C	nt	-19.1	nt
COc1ccc(NC(=O)N(C)C[C@H]2Oc3ccc(NC(=O)Nc4ccc5c(c4)OCO5)cc3C(=O)N([C@@H](C)CO)C[C@H]2C)cc1	nt	nt	-2.2
COc1ccc(S(=O)(=O)N(C)C[C@@H]2Oc3ccc(NC(=O)Nc4ccc(C(F)(F)F)cc4)cc3C(=O)N([C@H](C)CO)C[C@@H]2C)cc1	-1.1	-5.0	105.0*
CC(=O)Oc1ccc2ccc3ccc(OC(C)=O)c4ccc1c2c34	-5.8	nt	126.8*
Cc1noc(C)c1NC(=O)N(C)C[C@H]1Oc2c(NC(=O)c3ccc(-c4nccs4)cc3)cccc2C(=O)N([C@H](C)CO)C[C@@H]1C	2.6	nt	-2.7
C[C@H]1CN([C@@H](C)CO)C(=O)c2cccc(NC(=O)C3CCCCC3)c2O[C@@H]1CN(C)C(=O)Nc1ccc(C(F)(F)F)cc1	-0.8	nt	15.4
CCCCCCC[C@@H](O)CC(=O)CCc1ccc(O)c(OC)c1	1.1	-6.4	41.4
COC(=O)C1=CC(O[C@@H]2O[C@H](CO)[C@@H](O)[C@H](O)[C@H]2O)=C[C@H]2[C@]3(C)C[C@@H](c4ccoc4)OC(=O)[C@H]3CC[C@@]12C	nt	-2.8	nt
C[C@H]1CN([C@@H](C)CO)C(=O)Cc2cc(NC(=O)C3CC3)ccc2O[C@H]1CN(C)Cc1ccc(C(=O)Nc2ccccc2N)cc1	-1.8	nt	127.5*
Cc1ccc2nc(-c3ccc(C)c(NC(=O)COc4ccc([N+](=O)[O-])cc4)c3)oc2c1	1.0	0.8	9.8
COc1ccc(C#Cc2ccc3c(c2)[C@]2(C(=O)N3)[C@H](c3ccccc3OCCO)N3[C@H](c4ccccc4)[C@H](c4ccccc4)OC(=O)[C@H]3[C@@H]2C(=O)O)cc1	nt	-1.1	nt
C[C@@H]1CN([C@@H](C)CO)C(=O)Cc2cc(NS(=O)(=O)c3ccc(Cl)cc3)ccc2O[C@@H]1CN(C)S(=O)(=O)c1cccs1	-1.0	0.3	10.7
Cc1cc(C(C)(C)C)c(O)c(C(C)(C)C)c1	nt	-8.6	46.6
C[C@@H]1CN([C@H](C)CO)C(=O)c2cccc(NC(=O)Nc3ccccc3)c2O[C@H]1CN(C)Cc1ccc(Cl)c(Cl)c1	-5.1	nt	106.4*
COc1ccc(S(=O)(=O)N(C)C[C@@H]2Oc3ccc(NC(=O)Nc4ccc(C(F)(F)F)cc4)cc3C(=O)N([C@H](C)CO)C[C@H]2C)cc1	1.7	nt	112.7*
C[C@@H]1CN([C@@H](C)CO)C(=O)c2cccc(NS(=O)(=O)c3cccs3)c2O[C@H]1CN(C)Cc1ccc(C(=O)Nc2ccccc2N)cc1	1.5	nt	39.5
Cc1nn(Cc2cccc(C(=O)Nc3ccccc3F)c2)c(C)c1Cl	1.8	0.2	-2.0
Cc1ccc2nc(SCC(=O)NCc3ccccc3)[nH]c2c1	1.7	2.3	12.3
CCCC(=O)N(Cc1cc2cccc(C)c2[nH]c1=O)c1ccc(C)cc1	-3.8	-3.2	12.8
SMILES	PD-1 reverse act	STK33 inh	NOMO-1 viab
C[C@H]1CN([C@@H](C)CO)C(=O)c2cc(NC(=O)Nc3ccccc3)ccc2O[C@@H]1CN(C)C(=O)Nc1ccc(C(F)(F)F)cc1	0.0	nt	3.7
O=C(CN1CC(=O)Oc2ccccc21)OCC(=O)c1ccccc1	-1.0	nt	102.7*
C[C@H]1CN([C@@H](C)CO)C(=O)c2cccc(NC(=O)C3CC3)c2O[C@H]1CN(C)Cc1ccc(C(=O)Nc2ccccc2N)cc1	-1.9	nt	93.7*
CNC[C@@H]1OCCCC[C@@H](C)Oc2ccc(NS(=O)(=O)c3ccc(Cl)cc3)cc2C(=O)N([C@H](C)CO)C[C@@H]1C	0.4	2.7	15.3
CCOc1ccc(/C=C(\NC(=O)c2ccccc2)C(=O)NC)c2ccccc12	1.1	nt	9.6
CC(C)(C)C(=O)CC(Nc1ccccc1)c1ccc(Cl)cc1 (stereo not given)	1.5	nt	-14.8
COC(=O)c1cccc(O)c1C(=O)c1c(O)cc(C)cc1O	-1.2	-9.7	2.6
C[C@@H]1CN([C@H](C)CO)C(=O)Cc2cc(NC(=O)Nc3ccc(C(F)(F)F)cc3)ccc2O[C@@H]1CN(C)CC1CCCCC1	-6.7	0.6	?
C[C@H]1CN([C@@H](C)CO)C(=O)Cc2cc(NC(=O)Nc3ccc(F)cc3)ccc2O[C@@H]1CN(C)Cc1ccc(C(=O)Nc2ccccc2N)cc1	-0.8	nt	62.4
Cc1ccc(S(=O)(=O)Nc2ccc(C(=O)Nc3cccc(N(C)S(C)(=O)=O)c3)cc2)cc1	-0.9	-3.5	3.0
Cc1nc(C2C(=O)c3ccc(O)c(O)c3OC2C(F)(F)F)cs1 (stereo not given)	0.8	1.9	107.0*
C[C@H]1CN([C@@H](C)CO)C(=O)c2cc(NS(=O)(=O)c3cn(C)cn3)ccc2O[C@H]1CN(C)C(=O)Nc1ccc(C(F)(F)F)cc1	0.4	-1.5	0.5
C[C@@H]1CN([C@H](C)CO)C(=O)Cc2cc(NS(=O)(=O)c3cccs3)ccc2O[C@H]1CN(C)Cc1ccc(C(=O)Nc2ccccc2N)cc1	-0.2	nt	71.0
C[C@H]1CN([C@@H](C)CO)C(=O)c2cc(NC(=O)CCC(F)(F)F)ccc2O[C@H]1CN(C)Cc1ccc(C(=O)Nc2ccccc2N)cc1	-2.5	nt	105.7*
COc1ccc(NC(=O)Nc2ccc3c(c2)CC(=O)N([C@H](C)CO)C[C@H](C)[C@H](CN(C)Cc2ccc(-c4ccccc4)cc2)O3)cc1	-0.4	3.7	59.5
COc1ccc(NC(=O)Nc2cccc3c2O[C@H](CN(C)S(=O)(=O)c2ccc(C)cc2)[C@@H](C)CN([C@@H](C)CO)C3=O)cc1	3.3	nt	45.0
Cn1cnnc1Sc1cc(C#N)c(C#N)cc1Sc1nncn1C	4.7	0.2	21.6
C[C@H]1CN([C@@H](C)CO)C(=O)c2cccc(NC(=O)Nc3ccc(C(F)(F)F)cc3)c2O[C@@H]1CN(C)S(C)(=O)=O	-1.1	nt	6.7
CCOC(=O)c1cnc2c(C)cc(Cl)cc2c1NCCN1CCOCC1	nt	-0.9	14.7
O=S(=O)(CCSc1ccccn1)c1nc2ccccc2s1	nt	-2.0	107.9*
COc1ccc(-c2nc3cc(C(C)C)ccc3o2)cc1NC(=O)COc1ccccc1C	0.0	0.0	106.2*
C[C@@H]1CN([C@H](C)CO)C(=O)c2cccc(NC(=O)c3ccncc3)c2O[C@@H]1CN(C)C(=O)NC1CCCCC1	0.1	nt	-8.6
C[C@@H]1CN([C@H](C)CO)C(=O)Cc2cc(NC(=O)Nc3ccc4c(c3)OCO4)ccc2O[C@@H]1CN(C)Cc1ccc(-c2ccccc2)cc1	-6.9	2.2	72.8
C[C@@H]1CN([C@H](C)CO)C(=O)Cc2cc(NS(=O)(=O)c3cccs3)ccc2O[C@@H]1CN(C)Cc1ccc(Oc2ccccc2)cc1	nt	2.5	117.9*
C[C@@H]1CN([C@H](C)CO)C(=O)Cc2cc(NC(=O)Nc3ccc(C(F)(F)F)cc3)ccc2O[C@@H]1CN(C)S(C)(=O)=O	-1.9	0.3	86.3*
C[C@H]1CN([C@@H](C)CO)C(=O)c2cccc(NC(=O)Nc3ccc(F)cc3)c2O[C@@H]1CN(C)CC1CCCCC1	-3.6	nt	?
C[C@@H]1CN([C@@H](C)CO)C(=O)c2cccc(NC(=O)c3ccc(-c4nccs4)cc3)c2O[C@@H]1CN(C)Cc1ccc2c(c1)OCO2	-0.3	nt	38.3
C[C@@H]1CN([C@@H](C)CO)C(=O)c2cc(N(C)C)ccc2O[C@@H]1CN(C)C(=O)Nc1cccc2ccccc12	-0.1	nt	13.0
